# Hit rate of the full screen: of about 310,000 compounds, about 14,000 (4.5%) showed an effect of 50% or more. Effects have a minus sign here. This excerpt belongs to a sample that is enriched for strong results.
# Target: human ether-à-go-go-related gene (hERG) potassium channel (human, UniProt Q12809)
# Assay: primary screen, population patch clamp on CHO cells stably expressing hERG; higher = less effect of the substance
# 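Also: peak tail current of the secondary pulse compared with the same well before compound.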
# Chain of human ether-à-go-go-related gene (hERG) potassium channel (Q12809 whole entry, looked up): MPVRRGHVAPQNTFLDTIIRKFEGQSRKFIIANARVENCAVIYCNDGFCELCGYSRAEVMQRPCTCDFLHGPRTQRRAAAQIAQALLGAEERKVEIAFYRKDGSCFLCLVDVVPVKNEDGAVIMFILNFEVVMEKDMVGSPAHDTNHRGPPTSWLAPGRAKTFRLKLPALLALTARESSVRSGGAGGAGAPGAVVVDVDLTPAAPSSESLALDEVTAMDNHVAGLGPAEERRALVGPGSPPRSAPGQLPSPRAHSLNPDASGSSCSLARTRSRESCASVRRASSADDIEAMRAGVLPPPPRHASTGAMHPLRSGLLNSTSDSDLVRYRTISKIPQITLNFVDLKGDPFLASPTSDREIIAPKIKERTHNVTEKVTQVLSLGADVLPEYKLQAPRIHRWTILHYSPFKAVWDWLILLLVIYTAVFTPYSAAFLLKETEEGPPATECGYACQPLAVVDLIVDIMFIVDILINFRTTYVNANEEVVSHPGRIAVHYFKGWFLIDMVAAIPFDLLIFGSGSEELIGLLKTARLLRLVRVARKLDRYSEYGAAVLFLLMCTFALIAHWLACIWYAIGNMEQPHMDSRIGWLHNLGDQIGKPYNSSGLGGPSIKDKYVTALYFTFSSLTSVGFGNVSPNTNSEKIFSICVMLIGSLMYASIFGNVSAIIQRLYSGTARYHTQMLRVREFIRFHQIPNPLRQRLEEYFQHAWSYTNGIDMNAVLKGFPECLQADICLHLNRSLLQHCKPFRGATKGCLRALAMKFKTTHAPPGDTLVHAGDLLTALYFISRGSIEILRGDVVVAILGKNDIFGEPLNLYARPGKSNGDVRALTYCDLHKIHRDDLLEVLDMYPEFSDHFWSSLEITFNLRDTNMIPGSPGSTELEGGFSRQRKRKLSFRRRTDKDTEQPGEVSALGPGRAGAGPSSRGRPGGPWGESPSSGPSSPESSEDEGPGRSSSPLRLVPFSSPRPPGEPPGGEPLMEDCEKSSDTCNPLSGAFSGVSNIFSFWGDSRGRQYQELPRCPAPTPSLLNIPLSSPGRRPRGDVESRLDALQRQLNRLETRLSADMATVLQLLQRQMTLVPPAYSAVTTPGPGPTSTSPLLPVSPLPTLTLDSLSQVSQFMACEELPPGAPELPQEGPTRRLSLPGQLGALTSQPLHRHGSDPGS
row,Compound,"hERG current change (%, negative = inhibition) at 10uM [%]"
1,CCN1CCN(c2c(C=O)c(Cl)nc3ccc(OC)cc23)CC1,-54.5
2,CN(Cc1cccc(Cl)c1)C(=O)C1CCN(C(=O)Nc2ccccc2)CC1,-55.9
3,CC(=O)Nc1ccc(S(=O)(=O)NCc2ccc(C(=O)NCCCN3CCC(C)CC3)cc2)cc1,19.7
4,CCN(CC)Cc1c(O)ccc2occ(C(=O)c3ccccc3)c12,-72.6
5,CCN(C(=O)CSc1nc2ccccc2n1CC)C1CCS(=O)(=O)C1 (stereo not shown),0.264
6,CCOC(=O)c1nc(C)sc1-c1ccnn1S(=O)(=O)c1ccccc1C(F)(F)F,-25.1
7,CCOC(=O)C1CCCN(C2CCN(Cc3nc(-c4ccccc4)no3)CC2)C1 (stereo not shown),-56.5
8,CC(C)Oc1cccc(C(=O)Nc2ccc(Br)cc2F)c1,7.79
9,COc1ccc(CNC(=O)CN(Cc2ccc(Cl)cc2)S(=O)(=O)c2ccccc2)cc1,-12.5
10,CC(NC(=O)Cn1cc(C(=O)C2CC2)c2ccccc21)c1ccccc1 (stereo not shown),4.74
11,O=C(NCCN1CCN(C(=O)c2ccc([N+](=O)[O-])cc2)CC1)C(=O)Nc1ccc(F)cc1,-76.8
12,O=C(CSc1nc2ccccc2s1)Nc1ncccn1,13.4
13,COc1cccc(CNc2ccccc2O)c1OCc1ccccc1F,-1.17
14,COc1ccccc1C(CCN(Cc1cccs1)C(C)=O)c1ccco1 (stereo not shown),-2.93
15,COc1cccc(C(=O)Nc2ccc3nc4n(c(=O)c3c2)CCCC4)c1,-62.9
16,Br.CC1CCCC(C)N1Cc1cn2ccccc2n1 (stereo not shown),7.29
17,COc1ccc(Cc2nnc(SCc3nc4ccccc4c(=O)[nH]3)n2C)cc1,-11.9
18,Cc1ccc2nc(SCc3cn4c(C)cc(C)nc4n3)[nH]c2c1,-20.9
19,CCC(C)(C)n1nnnc1C(c1cc2ccc(OC)cc2[nH]c1=O)N1CCN(C2CCCCC2)CC1 (stereo not shown),-59.6
20,CCc1ccc(OCC(O)CN2CCCC2)cc1.Cl (stereo not shown),-13.8
21,O=[N+]([O-])c1cccc(CN2CCN(c3ncccn3)CC2)c1,-1.26
22,CCN(C(=O)COC(=O)CSc1ccc(F)cc1)c1c(N)n(Cc2ccccc2)c(=O)[nH]c1=O,10.9
23,COc1ccc(OC)c(NC(=O)c2c3c(nc4ccccc24)CCC3)c1,-21.8
24,COc1ccc(Nc2nnc(-c3ccc(O)cc3)c3ccccc23)cc1,-64.8
25,Clc1ccc2c(c1)-c1nnc(Br)n1-c1ccccc1S2,-52.5
26,Cc1cc(NS(=O)(=O)c2cccs2)no1,-3.03
27,COc1ccc(OC)c(NC(=O)C2CCN(C(=O)C3CC(=O)N(c4ccc(C)cc4)C3)CC2)c1 (stereo not shown),-37.7
28,CN(C)S(=O)(=O)n1cc(/C=C(\NC(=O)c2ccccc2)C(=O)NCCCn2ccnc2)c2ccccc21,8.31

row,Compound,"hERG current change (%, negative = inhibition) at 10uM [%]"
1,Cc1cccc(N2CC(C(=O)Nc3nnc(SCC(=O)Nc4cc(C)on4)s3)CC2=O)c1 (stereo not shown),23
2,O=c1[nH]c(=O)n(CCC2=CCCCC2)c(O)c1C=NC1CCN(Cc2ccccc2)CC1,-58.6
3,COc1ccccc1CCNC(=O)NC1CCCCC1,-12.1
4,O=C(Nc1c2c(nc3ccccc13)CCCC2)c1ccccc1F,-3
5,Nc1nc(Cl)cc(Sc2ccc3ccccc3c2)n1,14.1
6,CC(Oc1ccccc1)C(=O)N1CCC2(CC1)CC(=O)c1ccccc1O2 (stereo not shown),-65.7
7,CN1C(=O)c2cccc(NC(=O)CCc3ccccc3)c2C1=O,-19.6
8,O=C(Oc1cc2oc(=O)cc(-c3ccccc3)c2cc1Cl)C1CCCCC1,4.05
9,COCc1ccc(CN2CCCC(C(=O)c3sccc3C)C2)o1 (stereo not shown),5.56
10,CC1CC(C)CN(CC(O)COCc2ccccc2)C1.Cl (stereo not shown),-7.79
11,O=C(CCCN1C(=O)CCC1=O)Nc1ccc(Cl)c(C(F)(F)F)c1,-18.8
12,CCC(=O)c1ccc(OCC(=O)N2CCc3cc(OC)c(OC)cc3C2)cc1,-33.2
13,Cc1nnc2ccc(Oc3ccc(-c4ccccc4)cc3)nn12,-5.63
14,Cc1nn(CC(=O)NCCCN2CC(C)CC(C)C2)c(=O)c2cccn12 (stereo not shown),12.9
15,Cc1ccc(C(=O)CSc2nnnn2C(C)C)c(C)c1,-3.38
16,CC(=O)N1CCN(c2ccc(NC(=O)c3ccc4ccccc4c3)cc2)CC1,-7.05
17,Cc1cccn2c(=O)c(/C=C(\C#N)S(=O)(=O)c3ccccc3)c(N3CCCCC3)nc12,9.28
18,COc1cc(OC)c2ccc(=O)oc2c1C(CC(=O)N1CCCC(C)C1)c1ccc2c(c1)OCO2 (stereo not shown),4.24
19,O=c1cc(CSc2nc3cc(Cl)ccc3o2)nc2sccn12,10.4
20,Cc1c(Cl)c([N+](=O)[O-])nn1CC(=O)N1CCN(C23CC4CC(CC(C4)C2)C3)CC1,19.9
21,CSc1nc(NCC(C)C)c2c3c(sc2n1)CN(C)CC3,-44.2
22,CS(=O)(=O)N(CC(=O)NCc1cccnc1)C1CCCCC1,5.98
23,C=C(C)CN(CC)Cc1c(C(=O)N(C)CCCC)nc2ccccn12,-20.7
24,COc1cc2ccccc2cc1C(=O)Nc1nnc(-c2ccncc2)o1,-52.3
25,COCCN=c1scc(-c2ccc3c(c2)NC(=O)CO3)n1/N=C(\C)c1ccc(O)cc1,-8.23
26,NC(=O)c1oc2ccc(Cl)cc2c1NC(=O)CN1CCOCC1,-9.08
27,CC12CCC(C(=O)Nc3nc4ccc(Br)cc4s3)(OC1=O)C2(C)C (stereo not shown),-2.78

# — publication PMC4336329 (PLoS ONE, 2015)
